Experimental data from publication PMC4336329 (PLoS ONE, 2015).
The campaign covered roughly 310,000 compounds. About 14,000 (4.5%) showed an effect of 50% or more. The effect is printed as a negative number. Shown is part of a subset that was picked to be rich in strong results.

Target: human ether-à-go-go-related gene (hERG) potassium channel (human, UniProt Q12809)
Test: primary screen, population patch clamp on CHO cells stably expressing hERG; higher = less effect of the substance
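Further: peak tail current of the secondary pulse compared with the same well before compound.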

Chain of human ether-à-go-go-related gene (hERG) potassium channel (Q12809 whole entry, looked up): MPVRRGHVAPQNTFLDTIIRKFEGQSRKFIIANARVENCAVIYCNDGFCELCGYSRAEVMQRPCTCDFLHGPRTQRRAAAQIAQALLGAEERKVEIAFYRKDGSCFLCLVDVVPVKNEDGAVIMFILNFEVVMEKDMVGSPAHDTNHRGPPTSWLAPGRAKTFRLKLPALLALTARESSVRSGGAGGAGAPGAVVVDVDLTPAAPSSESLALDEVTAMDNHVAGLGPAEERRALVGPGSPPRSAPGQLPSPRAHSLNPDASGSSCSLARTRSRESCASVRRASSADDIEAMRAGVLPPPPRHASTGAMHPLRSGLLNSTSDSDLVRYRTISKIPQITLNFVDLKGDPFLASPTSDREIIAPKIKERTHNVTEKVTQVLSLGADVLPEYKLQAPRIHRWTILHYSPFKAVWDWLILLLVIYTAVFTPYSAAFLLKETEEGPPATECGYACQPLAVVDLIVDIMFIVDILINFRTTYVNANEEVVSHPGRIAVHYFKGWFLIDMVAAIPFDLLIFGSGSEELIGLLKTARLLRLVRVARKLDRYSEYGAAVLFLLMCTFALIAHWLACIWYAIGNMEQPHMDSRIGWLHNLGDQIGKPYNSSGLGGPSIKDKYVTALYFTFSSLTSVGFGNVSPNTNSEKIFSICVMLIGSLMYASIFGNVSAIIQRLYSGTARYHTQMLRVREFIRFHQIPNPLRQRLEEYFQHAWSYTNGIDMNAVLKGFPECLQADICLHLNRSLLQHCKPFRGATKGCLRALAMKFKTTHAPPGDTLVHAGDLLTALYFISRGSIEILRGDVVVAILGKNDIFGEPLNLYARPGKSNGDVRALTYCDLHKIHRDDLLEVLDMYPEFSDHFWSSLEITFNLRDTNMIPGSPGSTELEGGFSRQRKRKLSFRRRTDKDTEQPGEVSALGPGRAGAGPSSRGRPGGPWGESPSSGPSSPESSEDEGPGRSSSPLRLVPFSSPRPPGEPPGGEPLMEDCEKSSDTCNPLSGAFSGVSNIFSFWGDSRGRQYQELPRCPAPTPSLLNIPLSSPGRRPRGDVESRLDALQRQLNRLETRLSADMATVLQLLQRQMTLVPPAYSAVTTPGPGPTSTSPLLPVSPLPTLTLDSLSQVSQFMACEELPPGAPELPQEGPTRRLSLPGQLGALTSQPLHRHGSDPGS

| Structure (SMILES) | hERG current change (%, negative = inhibition) at 10uM |
| --- | --- |
| CCOC(=O)c1c(N)sc2c1CCN(CCc1ccccc1)C2 | -28.6% |
| COCCNC(=O)c1cc(-c2ccc(OC)c(OC)c2)on1 | -1.95% |
| CCC(C(=O)Nc1ccccn1)c1ccccc1 (centres unmarked) | 1.4% |
| CCOC(=O)C1CCCN(C(=O)Cn2cccc2C(=O)c2ccccc2)C1 (centres unmarked) | -11.5% |
| COc1cccc(/C=N/NC(=O)CC(=O)NCCc2ccccc2)c1OC | 6.02% |
| COc1ccc(OC)c(Nc2cc(C)nc3ccccc23)c1 | -57.6% |
| CC1=C(C(N)=O)C(c2ccccc2)n2nc(-c3ccncc3)nc2N1 (centres unmarked) | 11.2% |
| Cc1cc(C(=O)CSc2nnc(NCc3ccccc3)s2)c(C)n1C | -9.15% |
| CCOc1ccccc1CN1CCN(Cc2ccc(C)o2)CC1CCO (centres unmarked) | -37.9% |
| OC(CNCCc1ccc(Cl)cc1)COCc1ccco1 (centres unmarked) | -44.6% |
| Cc1ccc(C(=O)NC(C)C2CC3CCC2C3)cc1 (centres unmarked) | 19.1% |
| Cc1cc(=O)[nH]c(NN)n1 | 6.39% |
| COc1ccc(C(C(N)=O)c2ncc(C(F)(F)F)cc2Cl)cc1 (centres unmarked) | 4.78% |
| COCCCNCCCOc1ccc(Cl)cc1Br | -39.2% |
| CN1CCN(C(=O)C2=C[C@@H](C3CCCCC3)C[C@@H](OCc3ccc(CO)cc3)O2)CC1 | -13.6% |
| CCOCCCNC(=O)CCc1nnc2ccc(N3CCCCC3)nn12 | 11.1% |
| COc1cc(C(=O)N2CCC(n3c(C)nc4cc(F)ccc43)CC2)cc(OC)c1OC | -8.07% |
| CCc1ccc(OCC(=O)NNC(=O)c2cnccn2)c(Br)c1 | -5.95% |
| Cc1ccc(C(=O)C[n+]2ccc3ccccc3c2)cc1.[Br-] | -33.6% |
| C(=N\Nc1nc(-c2ccccn2)nc2ccccc12)/c1ccccc1 | 12.3% |
| CCN(CC)CCC(c1ccc(N(C)C)cc1)c1c(OC)cc(OC)c2c(-c3ccccc3)cc(=O)oc12 (centres unmarked) | -24.5% |
| COc1ccccc1Nc1nc(N)nc(CN2CCN(c3ccccc3)CC2)n1 | -52.9% |
| Cc1ccc(NC(=O)c2cc(S(=O)(=O)N3CCOCC3)cn2C)cc1Cl | 11.2% |

| Structure (SMILES) | hERG current change (%, negative = inhibition) at 10uM |
| --- | --- |
| Cc1ccccc1C(=O)NC1CC2CCC(C1)N2Cc1ccccc1 (centres unmarked) | -25% |
| O=C(NCCCN1CCOCC1)c1ccc([N+](=O)[O-])cc1[N+](=O)[O-] | 10.5% |
| Cc1cccc(N2C(S)=C(C#N)C(=O)NC2c2cccs2)c1 (centres unmarked) | 13% |
| CCOC(=O)N1CCN(c2c(NC3CCN(Cc4ccccc4)CC3)c(=O)c2=O)CC1 | 7.18% |
| Oc1cccc2ccc(Nc3ccccn3)nc12 | -53.6% |
| CCN1CCCC1CN(Cc1cc2ccc(C)cc2[nH]c1=O)C(=S)Nc1ccc(OC)cc1 (centres unmarked) | 25.3% |
| Cc1ccc(C)c(-n2c(Cc3cc(=O)[nH]c(=O)[nH]3)nnc2SCC(=O)NCc2ccco2)c1 | 4.83% |
| CC(C)CCn1cnc2c(cnn2-c2ccc(F)cc2)c1=O | -3.95% |
| COc1ccc(-c2nn(CCC#N)cc2C(=O)NCc2ccccc2)cc1OC | -42.3% |
| Cc1cc(C(=O)NCCC(c2ccccc2)c2ccccc2)c(C)o1 | -17.5% |
| CCN(Cc1ccncc1)C(=O)c1cc(COc2c(C)cccc2C)on1 | -75.3% |
| CC(=O)c1ccc(NC(=S)N2CCCC(CO)C2)cc1 (centres unmarked) | 5.17% |
| C[C@H](NC(=O)N1CCC(Cc2ccccc2)CC1)C(=O)O | 15.5% |
| CC(=O)COC(=O)C1=NN(c2ccccc2)C(=O)CC1 | 23.7% |
| CC(C)COc1ccc(C(=O)N2C(=O)c3ccc(N)cc3C2=O)cc1 | 4.32% |
| CCC/C=C(\CCC)C(NS(=O)(=O)c1ccc(C(F)(F)F)cc1)c1ccccc1 (centres unmarked) | 15.5% |
| O=C(NC1CCCCC1)C1CC=CCC1C(=O)OCC(Cl)=C(Cl)Cl (centres unmarked) | -20.7% |
| CSc1nc2n(n1)C(c1cccc(F)c1)C(C(=O)Nc1ccc(C)cc1C)=C(C)N2 (centres unmarked) | -0.769% |
| Cc1cc(C)cc(NC(=O)CSc2ccc(-c3ccccn3)nn2)c1 | 8.61% |
| O=S(=O)(c1ccc(F)cc1)N1CCC(c2nc3ccccc3[nH]2)CC1 | -2.46% |
| CCN(CC)CCN(CC(=O)N(C1CCCCC1)C1CCCCC1)C(=O)c1cccnc1.Cl.O | -71.9% |
| CCN(CC)S(=O)(=O)c1ccc(N2CCCC2)c(NC(=O)c2ccccc2OC)c1 | -65.7% |
| CNC(=O)c1cc2cc(Cc3ccccc3Cl)ccc2oc1=O | 1.75% |

| Structure (SMILES) | hERG current change (%, negative = inhibition) at 10uM |
| --- | --- |
| Br.CCCCCCCCCCn1c2c(c(=N)c3c1CCC3)CCC2 | -78.9% |
| COc1ccc(C(=O)Nc2cc(Cl)ccc2Cl)c(OC)n1 | -5.79% |
| Cc1ccc(-c2nnc(SCC#CCOC(=O)c3cccs3)o2)cc1 | 14.3% |
| O=C(CN1CCOCC1)N/N=C/c1ccc(-c2cccc(Cl)c2Cl)o1 | -73.4% |
| CCOc1ccccc1N(CC(=O)NC1CCCC1)C(=O)CNC(=O)c1cccs1 | -3.75% |
| CCC[N+](CC#Cc1ccccc1)(CCC)CC(=O)OC | 9.58% |
| CCN1CCN(c2cc(C)c3cc(NC(=O)c4cc(OC)cc(OC)c4)ccc3n2)CC1 | -35.6% |
| COc1cc(N2C(=O)c3ccccc3C2=O)c(Cl)cc1C(=O)OCC(=O)N(C)C | -28.5% |
| COc1cccc(C(=O)C2CCCN(Cc3cn(C)nc3-c3ccccc3)C2)c1 (centres unmarked) | -68.8% |
| O=C(CN(C(=O)Cn1nnc(-c2cccs2)n1)c1ccc2c(c1)OCCO2)NC1CCCCC1 | -13.2% |
| COc1ccc(NC(=O)[C@@H]2CCCN2C(=O)c2cccs2)cc1S(=O)(=O)N1CCCCC1 | -6.06% |
| COc1ccc(NC(=O)CSc2nnc(-c3cccs3)n2N)c(OC)c1 | 0.565% |
| Clc1ccc(-c2csc(=Nc3cccnc3)n2CCCn2ccnc2)cc1Cl | -67.3% |
| CCN(CC)CCCOC(=O)c1ccc(OC)cc1O.Cl | -40.9% |
| COc1cc2c(cc1OC)C1(CCCC1)CNC2c1cccc([N+](=O)[O-])c1 (centres unmarked) | -43.3% |
| CCC(C)(C)NC(=O)C(c1ccccc1)N(Cc1cccs1)C(=O)Cn1nnc2ccccc21 (centres unmarked) | 7.58% |
| COc1ccc(NC(=S)NCc2ccc3c(c2)cc(C)n3C)cc1 | 5.5% |
| COc1cc(NC(=O)C/C(C)=N/NC(=O)C2CCCCC2)c(OC)cc1Cl | 9.28% |
| O=C(/C=C/c1c(F)cccc1Cl)c1ccc(O)cc1 | 1.1% |
| CCN(CC)c1ccc(CNc2nc3ccccc3n2CCN2CCCCC2)cc1 | -74.5% |
| CCC(O)C1CCN(Cc2cn(-c3ccc(OC)cc3)nc2-c2cccc(F)c2)CC1 (centres unmarked) | -75.3% |
| Cc1ccc(Nc2nc(COC(=O)C3CC3)cs2)cc1 | -13.1% |
